CYP2C19 act = cytochrome P450 2C19 (human) activation; activation factor at 5 µM; recombinant CYP2C19, luciferin-H EGE luminescence; active compounds read high; 0 = fully inhibited enzyme, 1 = untreated enzyme; P33261; 96,000 tested, under 10 active;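 active = activation factor of at least 2 at 5 µM in the primary screen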;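 also: 0 = wells with 2.5 mM tranylcypromine and 1 = vehicle-only wells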
CYP2C9 inh = inhibitors of human CYP2C9 | inhibition, % at 5 µM | CYP2C9 Supersomes, luciferin-H conversion, luminescence | P11712 | 96,000 compounds, 20% hits;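 active = blocking of liver enzyme CYP2C9 beyond about 50% at 5 µM, limit read from the data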
CD11b adhes inh = inhibitors of human CD11b/CD18 binding to fibrinogen; inhibition, % at 10 µM; AID 1497; 93,000 compounds, 0.54% hits; K562 CD11b/CD18 adhesion to fibrinogen, ATPlite luminescence; Mn2+ added to activate the integrin; P05107+P11215;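 active = primary inhibition of 50% or more at 10 µM, then 40% or more on retest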
Target sequence (P05107 whole entry, looked up, other chains not shown): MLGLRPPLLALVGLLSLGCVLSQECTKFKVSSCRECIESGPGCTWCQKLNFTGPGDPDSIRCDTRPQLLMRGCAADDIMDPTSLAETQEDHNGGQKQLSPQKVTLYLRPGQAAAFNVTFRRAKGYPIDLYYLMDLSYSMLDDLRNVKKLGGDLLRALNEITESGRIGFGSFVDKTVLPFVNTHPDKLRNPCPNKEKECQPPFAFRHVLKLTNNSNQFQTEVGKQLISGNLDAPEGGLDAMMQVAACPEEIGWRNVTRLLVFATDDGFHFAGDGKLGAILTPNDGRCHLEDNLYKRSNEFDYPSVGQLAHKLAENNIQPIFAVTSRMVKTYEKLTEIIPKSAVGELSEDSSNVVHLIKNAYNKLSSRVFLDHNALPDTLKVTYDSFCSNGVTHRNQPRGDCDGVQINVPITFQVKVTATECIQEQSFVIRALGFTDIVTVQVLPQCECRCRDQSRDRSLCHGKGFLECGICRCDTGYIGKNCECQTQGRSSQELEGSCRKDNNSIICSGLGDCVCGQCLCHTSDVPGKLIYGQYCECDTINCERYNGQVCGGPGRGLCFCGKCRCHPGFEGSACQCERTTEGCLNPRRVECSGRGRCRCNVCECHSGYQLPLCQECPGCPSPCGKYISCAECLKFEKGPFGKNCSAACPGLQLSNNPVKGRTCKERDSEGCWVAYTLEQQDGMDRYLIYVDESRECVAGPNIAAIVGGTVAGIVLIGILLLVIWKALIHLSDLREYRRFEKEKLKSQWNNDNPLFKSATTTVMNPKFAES
Mac1 fbg enh = CD11b/CD18-fibrinogen binding enhancement | P05107+P11215 | K562 CD11b/CD18 adhesion to fibrinogen, ATPlite luminescence | activation, % at 10 µM | 93,000 compounds, 0.07% hits;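 active = 10 µM primary screen giving 50% or more activity, confirmed by 40% or more on retest at that dose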
CYP2C9 activ = CYP2C9 (human) activation | recombinant CYP2C9, luciferin-H conversion, luminescence; active compounds read high; factor 1 = untreated enzyme, 0 = blocked | activation factor at 5 µM | 96,000 compounds, 1.4% hits;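 active = activation factor of 2 or more for CYP2C9 at a 5 µM dose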;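 also: 0 = sulfaphenazole-blocked wells and 1 = vehicle-only wells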
CYP2C19 inh = human CYP2C19 inhibition | CYP2C19 Supersomes, luciferin-H EGE luminescence, 30 min | inhibition, % at 5 µM | 96,000 compounds, 21% hits;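 active = CYP2C19 inhibition above a set limit at 5 µM in the primary screen, cut at about 50% in these data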;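 also: plate controls were negative control wells for no effect and 2.5 mM tranylcypromine positive control for full effect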
* hit, by the source's call; . = no result given. Shown are actives, neighbours in structure and some others; about 28% of the full set was active somewhere.

SMILES | CYP2C19 act | CYP2C9 inh | CD11b adhes inh | Mac1 fbg enh | CYP2C9 activ | CYP2C19 inh
COC(=O)C(NC(=O)c1ccccc1)(Nc1nccs1)C(F)(F)F (centres undefined) | 0.8 | 23.3 | -0.6 | -2.0 | 0.8 | 22.6
CSCCOC(=O)C1=C(C)NC(=O)CC1c1ccccc1Cl (centres undefined) | 0.9 | 15.3 | 18.2 | -2.2 | 0.8 | 14.7
O=C(C1CCCN(S(=O)(=O)c2cccc3cccnc23)C1)N1CCc2ccccc21 (centres undefined) | 0.7 | -29.4 | 11.9 | -0.6 | 1.3 | 29.4
CCC(CC)C(=O)Nc1cccc(/C(C)=N/NC(=O)c2ccccc2Cl)c1 | 0.5 | 41.7 | -8.5 | 1.8 | 0.6 | 51.3*
Cc1[nH]c2ccccc2c(=O)c1SC(F)(F)C(F)C(F)(F)F (centres undefined) | 0.4 | 21.6 | . | . | 0.8 | 57.7*
O=C1/C(=C/c2cccnc2)Oc2cc(OS(=O)(=O)c3ccc(F)cc3)ccc21 | 0.6 | 83.6* | -39.5 | 1.6 | 0.2 | 44.8
Cc1sc2nc(N)sc2c1C | 1.1 | -5.8 | 0.3 | 1.0 | 1.1 | -7.2
O=C(NC(c1ccccc1)c1ccccc1)C1CCCN(S(=O)(=O)c2cnc[nH]2)C1 (centres undefined) | 0.7 | 76.4* | -0.7 | -5.4 | 0.2 | 31.0
N#Cc1c(NC(=O)CSc2nnc(-c3ccccc3)o2)sc2c1CCCC2 | 0.8 | 39.2 | -8.7 | -3.2 | 0.6 | 17.3
Cc1cc(=O)oc(C)c1C(=O)OCC(=O)c1ccc2ccccc2c1 | 0.4 | 4.0 | 21.7 | -4.0 | 1 | 63.2*
Cc1ccc(Cn2c(SCC(C)C)nc3c2c(=O)n(C)c(=O)n3C)cc1 | 0.7 | 5.1 | 3.3 | -1.1 | 0.9 | 26.7
COc1cccc(-n2nnnc2SCC(=O)Nc2cccc(NC(C)=O)c2)c1 | 0.6 | 50.5* | 7.5 | -1.7 | 0.5 | 38.3
COc1ccc2nc(NC(=O)CN3CCN(C)CC3)sc2c1 | 1.1 | -4.7 | -2.6 | -5.2 | 1 | -6.0
CCn1c2ccccc2c2cc(/C(C)=N/O)ccc21 | 0.8 | 49.5 | 7.7 | 6.8 | 0.5 | 21.5
COc1cc(Cl)c(S(=O)(=O)N2CC(C)OC(C)C2)cc1Cl (centres undefined) | 0.2 | -71.0 | 0.8 | 0.1 | 1.7 | 84.1*
CCCCCSc1nnc2c(n1)OC(c1cccn1C)N(C(C)=O)c1ccccc1-2 (centres undefined) | 0.5 | 82.6* | . | . | 0.2 | 45.1
N#Cc1c(N)n[nH]c1CCCN | 1.1 | 14.2 | -5.3 | -0.7 | 0.9 | -10.5
O=C(Nc1ccc(Br)cc1F)C1CCCN(S(=O)(=O)c2cnc[nH]2)C1 (centres undefined) | 0.2 | 78.9* | 4.9 | -3.1 | 0.2 | 82.8*
CCOC(=O)c1ccccc1NC(=O)CN(c1ccccc1C)S(C)(=O)=O | 0 | 77.9* | -17.7 | -2.8 | 0.2 | 95.6*
CCCS(=O)(=O)N1CCN(C(=O)COc2ccccc2)CC1 | 0.4 | 15.1 | -9.9 | -4.1 | 0.8 | 58.8*
O=C(c1ccco1)N1CCN(Cc2nnnn2CCc2ccccc2)CC1 | 0.9 | 13.9 | -6.1 | 3.9 | 0.9 | 12.8
Cc1cccc(NC(=S)c2nc3ccccc3s2)c1 | 0.8 | 32.3 | 2.2 | -4.0 | 0.7 | 21.0
COc1ccc(C(O)c2nc3ccccc3n2C)cc1OC (centres undefined) | 0.7 | 6.9 | 39.3 | -5.7 | 0.9 | 28.9
Clc1ccc(COc2ccccn2)c(Cl)c1 | 0.1 | 18.1 | -10.5 | -1.9 | 0.8 | 86.8*
CCOC(=O)c1cc(-c2ccncc2)nc2c1c(C)nn2C | 0 | 50.4* | -0.9 | 0.3 | 0.5 | 96.2*
SMILES | CYP2C19 act | CYP2C9 inh | CD11b adhes inh | Mac1 fbg enh | CYP2C9 activ | CYP2C19 inh
CCOC(=O)c1c(C)[nH]c(C(=O)CSc2nnnn2-c2ccc(C)cc2)c1C | 0.5 | 36.0 | -53.0 | 11.5 | 0.6 | 54.5*
O=C(CCSc1nc(-c2ccco2)cc(C(F)(F)F)n1)N1CCN(c2ccccn2)CC1 | 0.1 | 86.4* | 1.3 | -0.3 | 0.1 | 85.8*
Nc1nc(-c2ccc(Br)s2)c(Br)s1 | 1.1 | 8.2 | -8.1 | -1.2 | 0.9 | -7.5
CS(=O)(=O)N(Cc1ccc(C(=O)Nc2ccccc2Sc2ccccc2)cc1)c1ccccc1 | 1 | 38.9 | -8.7 | -4.7 | 0.6 | 3.9
CC(=O)[C@H]1[C@H](c2cccc(Cl)c2)C(C#N)(C#N)[C@@H]2c3ccccc3C=CN21 | . | . | 13.4 | 9.7 | . | .
CCN(CC)CCNC(=O)c1cn(C)c2ccc(S(=O)(=O)N(C)C3CCCCC3)cc2c1=O | 1 | -2.6 | -2.3 | 0.9 | 1 | -2.2
COc1ccc(Cc2nn3c(-c4ccccc4Br)nnc3s2)cc1 | 0.1 | 25.8 | -3.9 | 3.3 | 0.7 | 90.1*
COC(=O)c1ccc(-c2ccco2)n1Cc1ccccc1Cl | 0.8 | 63.2* | 1.1 | 3.0 | 0.4 | 16.4
O=C(NC(NC(=S)Nc1cc(Cl)ccc1Cl)C(Cl)(Cl)Cl)c1ccco1 (centres undefined) | 0.2 | 96.7* | . | . | 0 | 80.7*
COc1ccc(S(=O)(=O)N2CCN(C(=O)CCC3CCCC3)CC2)cc1 | 0.5 | 40.8 | -14.3 | -2.6 | 0.6 | 54.8*
O=C(CSc1nc2ccccc2o1)NC(=O)NCc1ccco1 | 0.5 | 24.9 | 4.3 | 0.9 | 0.8 | 51.1*
O=C(C[n+]1ccc(-c2nnc3n2CCC3)cc1)c1ccc(Cl)cc1 | . | . | -2.8 | 3.9 | . | .
Cc1ccc([N+](=O)[O-])cc1-c1[nH]c(-c2ccc(O)c(O)c2)nc1-c1ccccc1 | 0.5 | 88.5* | 4.1 | -2.5 | 0.1 | 51.6*
O=C1c2cnccc2CN1Cc1ccccc1 | 1 | -10.0 | -2.1 | 1.8 | 1.1 | -4.3
Cc1cccc(CSc2nc3sc(C)c(C)c3c(=O)n2Cc2ccco2)c1 | 0.6 | 84.5* | -2.4 | -3.6 | 0.2 | 42.1
CCn1c2c(c3cc(Cl)ccc31)CCCC2=O | 0.9 | 0.2 | 6.7 | -3.2 | 1 | 5.0
CNC(=O)CSc1nnc(-c2ccncc2)n1Cc1ccccc1 | 0.8 | 13.3 | . | . | 0.9 | 17.0
CC(=O)N1C(C(=O)O)CSC1c1ccc(C)cc1 (centres undefined) | 1.2 | -9.4 | 0.5 | 0.4 | 1.1 | -24.7
CCn1cnc2cc(NS(=O)(=O)c3ccc(C)cc3)ccc21 | 0.1 | 84.0* | -3.6 | -1.3 | 0.2 | 88.7*
CCOC(=O)N1CCN(S(=O)(=O)c2ccc3c(c2)SCC(=O)N3)CC1 | 1 | -8.5 | 1.3 | -1.2 | 1.1 | 2.6
Cc1cc(=O)[nH]c(S/C=C/c2ccccc2)n1 | 0.8 | 36.2 | -5.9 | 1.0 | 0.6 | 17.1
O=c1[nH]nc(Cc2ccc(Cl)cc2Cl)c2ccccc12 | 0.9 | 20.8 | 17.8 | -0.6 | 0.8 | 9.5
COc1ccc(OC)c(S(=O)(=O)Nc2ccc(O)c3ccccc23)c1 | 0.2 | 84.5* | 93.7 | 1.6 | 0.2 | 75.7*

Screens deposited in PubChem BioAssay by Sanford-Burnham Center for Chemical Genomics.
